# Source: PubChem BioAssay
# For some assays here: Potency and affinity values are given separately. This is one part of the list. Results filed as inconclusive are left out. Activity calls are given as the source filed them. Unless noted, the rule behind the calls is not given here.
# Key:
# [1] = Ring1 mRNA increase in mouse ESCs, confirmation, esBAF inhibitor project, cell-based, mouse ESC, RT-qPCR, cherry-pick (AID 743176;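 active = Ring1 gene expression raised more than 2-fold over untreated cells in both replicates at either tested dose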;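 note: Ring1 transcript normalised to actin housekeeping signal by TaqMan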); conditions: mouse ESC E14, Ring1 mRNA RT-qPCR fold change, stronger effect = higher value
# [2] = Fgf4 mRNA decrease in mouse ESCs, confirmation, esBAF inhibitor project, cell-based, mouse ESC, RT-qPCR, cherry-pick (AID 743177;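 active = Fgf4 expression under 0.8 fold of control in both repeat measurements at one or both tested doses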;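 note: Fgf4 transcript normalised to actin in duplex TaqMan qPCR; cells exposed to compound for 24 h before lysis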); conditions: mouse ESC E14, Fgf4 mRNA qPCR fold change, stronger effect = lower value
# [3] = esBAF inhibition via Bmi1 de-repression, confirmation, cell-based, RT-qPCR, mouse ESC, single point, cherry-pick (AID 743180;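 active = Bmi1 expression fold change above 6 at either tested concentration, seen in replicate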); conditions: mouse ESC E14, Bmi1 mRNA qPCR fold, stronger effect = higher value
# [4] = A549 cell cytotoxicity, cytotoxicity control, plate reader, single point, cherry-pick (AID 743188); conditions: at 25 µM
# [5] = HepG2 cell cytotoxicity, cytotoxicity control, plate reader, single point, cherry-pick (AID 743189; in the data active = activity change below about -50%); conditions: at 25 µM, stronger effect = lower value
# [6] = HEK293 cell cytotoxicity, cytotoxicity control, plate reader, single point, cherry-pick (AID 743190; in the data active = activity change below about -38%, passing the limit was not always enough); conditions: at 25 µM
# [7] = cytotoxicity in OVCAR8 ovarian cancer cells, dose response, PAX8 project, cell-based, plate reader, dry powder samples (AID 743197)
SMILES,"fold change ([1]; Ring1 fold increase, at 7 µM)",fold change ([1]; at 33 µM),"Fgf4 expression fold change ([2]; Fgf4 expression, at 7 µM)",Fgf4 expression fold change ([2]; at 33 µM),"fold change ([3]; Bmi1 de-repression, at 7 µM)",fold change ([3]; at 33 µM),cell viability change % (negative = cytotoxic) [4],"activity change, negative = inhibition [5]","activity change, negative = inhibition [6]",outcome [7]
Cc1ccc(C(=O)Nc2ccc3c(c2)OCO3)cc1S(=O)(=O)N1CCCCC1,1.42,1.4 (inactive),0.993,0.915 (inactive),1.85,1.9 (inactive),4.97% (inactive),-30.2% (inactive),-2.34% (inactive),–
COc1ccc(Nc2ncnc3sc(C)cc23)cc1,1.32,1.33 (inactive),1.18,1.26 (inactive),1.3,1.05 (inactive),-6.19% (inactive),-4.23% (inactive),-3.92% (inactive),–
COC(=O)/C(=C1\Oc2ccc(C(C)(C)C)cc2S1)C(F)(F)F,1.4,1.09 (inactive),1.06,0.881 (inactive),1.51,1.42 (inactive),-9.79% (inactive),-31.4% (inactive),0.258% (inactive),–
O=C(c1cc(-c2ccc(Cl)cc2)on1)N1CCN(c2ccccc2)CC1,1.25,1.06 (inactive),1.02,0.994 (inactive),1.17,1.27 (inactive),-16.6% (inactive),9.34% (inactive),-19.5% (inactive),–
COc1ccc(Nc2ccc3ccccc3c2)cc1,1.4,1.14 (inactive),–,–,1.37,2.11 (inactive),-5.46% (inactive),10% (inactive),-0.0365% (inactive),–
Cc1ccc(-c2nc(COC(=O)c3c(C)noc3C)cs2)cc1,1.44,1.18 (inactive),1.15,1.07 (inactive),1.56,1.73 (inactive),-1.11% (inactive),-41.9% (inactive),-15.3% (inactive),–
O=S(=O)(NC[C@@H]1CC[C@@H]2[C@@H](CN2CC(c2ccccc2)c2ccccc2)O1)c1ccccc1F,–,–,–,–,–,–,–,–,–,inactive
COc1cc2ccccc2cc1C(=O)Nc1ccncc1,1.36,1.54 (inactive),0.817,1.21 (inactive),1.73,2.14 (inactive),-3.23% (inactive),-16.4% (inactive),6.79% (inactive),–
O=C(NN=Cc1ccc2c(c1)CCC2)c1ccccc1O,1.13,1.24 (inactive),0.906,0.972 (inactive),1.51,1.77 (inactive),-5.69% (inactive),-32.1% (inactive),0.295% (inactive),–
O=C(c1ccc(Cl)cc1)c1cnc(Nc2ccccc2)s1,1.37,1.43 (inactive),1.07,0.927 (inactive),1.41,1.36 (inactive),-9.73% (inactive),-14.8% (inactive),-18.7% (inactive),–
O=C(CCNC(=O)c1ccccc1)Nc1nc2ccccc2s1,1.2,0.581 (inactive),0.839,0.653 (active),1.36,1.77 (inactive),-14% (inactive),11.7% (inactive),-12.3% (inactive),–
Cc1nc(-c2ccccc2)sc1-c1nnc(C2CC2)o1,1.23,1.31 (inactive),0.99,1.05 (inactive),1.21,1.79 (inactive),1.56% (inactive),-14.2% (inactive),-0.816% (inactive),–
CC(Cc1cccs1)NC(=O)c1cccc(Cl)c1 (stereo unspecified),1.11,1.07 (inactive),1.02,1.08 (inactive),1.36,1.53 (inactive),-16% (inactive),-51.2% (active),-22.2% (inactive),–
CC(C)(C)NC(=O)Cn1nnc(-c2ccccc2Cl)n1,1.18,1.12 (inactive),0.977,0.933 (inactive),1.16,1.15 (inactive),-11.9% (inactive),-3.1% (inactive),-13.6% (inactive),–
